Compound activity as filed in PubChem.
TDP1 block – qHTS Assay for Inhibitors of Tyrosyl-DNA Phosphodiesterase (TDP1); recombinant TDP1, AlphaScreen DNA substrate cleavage; Potency, µM (top dose mostly 130 µM), without a hit: at the top dose activity change, negative = inhibition, actives largely listed as inhibitors; 350,000 tested, 0.28% active; AID 485290, 2010; further: potency means the concentration at half of the fitted maximal effect; nearly all actives have a fitted effect of over 40% in size
Target sequence (Q9NUW8 whole entry, looked up): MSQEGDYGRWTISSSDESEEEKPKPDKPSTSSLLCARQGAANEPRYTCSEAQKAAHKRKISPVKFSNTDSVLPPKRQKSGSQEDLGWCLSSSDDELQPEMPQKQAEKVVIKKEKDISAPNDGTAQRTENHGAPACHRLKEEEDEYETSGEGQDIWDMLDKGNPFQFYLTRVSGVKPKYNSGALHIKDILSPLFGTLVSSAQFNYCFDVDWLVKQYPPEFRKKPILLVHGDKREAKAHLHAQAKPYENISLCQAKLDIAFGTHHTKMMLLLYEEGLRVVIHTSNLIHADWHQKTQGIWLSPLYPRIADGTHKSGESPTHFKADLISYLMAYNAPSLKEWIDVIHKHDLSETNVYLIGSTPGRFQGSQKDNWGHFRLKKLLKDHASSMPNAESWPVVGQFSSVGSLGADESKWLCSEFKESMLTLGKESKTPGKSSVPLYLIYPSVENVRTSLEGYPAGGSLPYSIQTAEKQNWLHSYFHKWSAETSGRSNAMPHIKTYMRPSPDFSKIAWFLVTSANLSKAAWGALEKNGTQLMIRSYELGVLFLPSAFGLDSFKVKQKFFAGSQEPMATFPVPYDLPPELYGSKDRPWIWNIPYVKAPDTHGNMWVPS
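Steps: enzyme plus compound, 15 min RT; add biotin/phosphotyrosine-FITC oligonucleotide (15 nM final), react 5 min; add donor/acceptor beads (10 ug/ml final), 10 min; read AlphaScreen. Tdp1 at 1 nM final.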
DT40 TDP1 CPT – qHTS for Inhibitors of human tyrosyl-DNA phosphodiesterase 1 (TDP1): qHTS in cells in presence of CPT; chicken DT40 Tdp1-/-;hTDP1 cells + 20 nM CPT, ATP luminescence, 48 h; 420,000 tested, 12% active; Potency, µM (top dose mostly 46.2 µM), without a hit: at the highest dose activity change, negative = growth inhibition, hits mostly inhibitors; further: potency means the concentration at half of the fitted maximal effect; nearly all actives have a fitted effect of over 55% in size
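Chicken DT40 Tdp1-/- cells complemented with human TDP1, 400 cells/well, exposed to compounds plus 20 nM camptothecin for at least 48 h at 37 C; viability read as ATP content by CellTiter-Glo luminescence.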
ELG1 repair inh – qHTS screen for small molecules that inhibit ELG1-dependent DNA repair in human embryonic kidney (HEK293T) cells expressing luciferase-tagged ELG1 | HEK293T ELG1-luciferase reporter, luminescence, 16 h; DNA damage induced by 5-fluorouridine | Potency, µM (series often up to 46.1 µM), inactives show at the top dose activity change, negative = inhibition, hits mostly inhibitors | 330,000 tested, 2.3% active; further: potency means the concentration at half of the fitted maximal effect; nearly all actives have a fitted effect of over 55% in size
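Step one: seed 2,000 cells per well. Step two: pin-transfer compound or DMSO alongside 5-fluorouridine. Step three: incubate 16 hr, 37 °C, 5% CO2. Step four: add ONE-Glo, wait 30 min, read luminescence.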
Giardia kill – Small Molecules that selectively kill Giardia lamblia: qHTS | activity change, % at 7.66 µM, hits read low | 340,000 tested, 0.15% active | Giardia lamblia trophozoite viability | AID 540267, 2011; in the data active means activity change below about -80%; inconclusive means between about -30% and that limit;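 further: parasites exposed to compound for two days anaerobically before the ATP read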
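Killing of trophozoites was scored by loss of ATP luminescence after a 48 hrs anaerobic exposure to compounds at 37 deg C, using 100 cells per well.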
IL1B secr inh – qHTS for Inhibitors of Inflammasome Signaling: IL-1-beta AlphaLISA Primary Screen | THP-1 LPS/ATP IL-1B secretion, AlphaLISA, 16 h; hits give low values | AID 743279, 2014 | 360,000 tested, 4.7% active | activity change, % at 57.5 µM; in the data active means activity change below about -50%; inconclusive means mostly about -30% to -49%
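THP-1 cells pretreated 1 hr with compounds (up to 57.5 uM final), then stimulated with LPS (250 ng/mL final) plus ATP (1.25 mM final); secreted IL-1B measured by AlphaLISA after 16 hr, decreased signal indicating inhibition.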
DT40 TDP1 no CPT – qHTS for Inhibitors of human tyrosyl-DNA phosphodiesterase 1 (TDP1): qHTS in cells in absence of CPT; Potency, µM (doses to about 46.2 µM), inactives show top-dose activity change, negative = growth inhibition, most hits filed as inhibitors; DT40 Tdp1-/- hTDP1 cells, no CPT, ATP luminescence, 48 h; AID 686978, 2013; 420,000 tested, 15% active; further: potency means the concentration at half of the fitted maximal effect; nearly all actives have a fitted effect of over 55% in size
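Compound effects on proliferation are scored in DT40 Tdp1-/-;hTDP1 cells in the absence of CPT. ATP levels (CellTiter-Glo luminescence) are recorded after a ≥48 hr, 37 °C incubation.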
The depositor's hits bear a star; i = inactive; ? = inconclusive; · = no result given; ! = not confirmed by another sample; [ ] = remark or other dose. An excerpt weighted towards active compounds, which were near 19% of everything screened. Unless noted, the call rests on the fitted dose curve; in most records, active means well fitted curve in the direction sought with a large enough effect; inconclusive means small, poorly fitted or top-dose-only effect, or another doubt; inactive means no such curve, though single readings can be large; an effect the other way counts as inactive or inconclusive. On the % scale 0 is the no-effect control and ±100 the full control effect.

SMILES	TDP1 block	DT40 TDP1 CPT	ELG1 repair inh	Giardia kill	IL1B secr inh	DT40 TDP1 no CPT
COc1ccc(NC(=O)NC23CC4(C)CC(C)(CC(C)(C4)C2)C3)cc1	-4%	?	-2%	0	?	?
NS(=O)(=O)c1ccc(CCNc2nc3c(-c4cccc(F)c4)nnn3c3ccccc23)cc1	8%	?	2.6µM*	-2	27	12µM*
O=C(NN=Cc1ccc2c(c1)CCN2)c1cccs1	·	?	·	·	-2	15µM*
Cn1c(=O)n(C)c2cc(N3CCCCC3)c(NC(=O)c3ccccc3)cc21	0%	29µM*	-6%	-6	32	?
S=C(NCCc1ccccc1)Nc1c(Cl)cccc1Cl	·	?	6%	-2	-64*	23µM*
CCCn1c(=N)c(C(=O)NC2CCCC2)cc2c(=O)n3cc(C)ccc3nc21	·	-22%	·	·	·	-1%
O=C(c1ccc(NC(=S)NCc2ccc(Cl)cc2)cc1)N1CCCCC1	5%	?	?	9	7	23µM*
Cc1c(C)n(C)c2ccc(C(=O)Nc3cccc4ccccc34)cc12	12%	26µM*	-24%	-17	-19	?
O=C1S/C(=C\c2ccc(N3CCOCC3)o2)C(=O)N1Cc1c(F)cccc1Cl	2%	7.3µM*	1%	6	20	?
O=C1CCN(CCc2ccccc2)CCN1C(CSc1ccc(Br)cc1)Cc1ccccc1 (stereo unspecified)	9%	·	·	3	·	·
N#Cc1nc(Nc2ccc(-c3ccccc3)cc2)nc(NC2CCCC2)n1	1%	·	·	·	·	·
CCCN(CCC)CCCNC(=O)c1cc2c(=O)[nH]c3ccccc3c2s1	·	35%	12%	-17	-73*	-6%
CCN(CC)C(=O)COCc1cc(-c2ccc3c(c2)OCO3)on1	·	-18%	?	-17	8	?
COc1cc2ccc(=O)oc2c(O)c1O	-2%	21µM*!	·	-2	50	?
CC(C)(C)C(=O)/C(C#N)=C/c1cccs1	6%	1%	-5%	-14	-18	-12%
c1ccc(-c2cncnc2)cc1	-1%	-6%	24%	11	41	2%
COc1cccc(CNC(=O)C2CCCN(S(=O)(=O)c3ccc4c(c3)C(C)(C)C(=O)N4C)C2)c1 (stereo unspecified)	·	15µM*	?	-17	-3	?
CCOc1ccc(S(=O)(=O)Nc2ccc(C(=O)NCc3ccncc3)cc2)cc1	2%	1%	7%	23	-8	2%
CCOC(=O)c1cc[nH]c1CC(=O)NC	4%	1%	0%	-28	17	11%
COc1ccc(C(=O)O/N=C(\N)c2ccccc2)cc1	·	-17%	?	13	-1	-23%
O=C(c1ccco1)N1N=C(c2cccs2)CC1c1ccc(F)cc1 (stereo unspecified)	9%	-25%	0%	-3	25	-2%
Cc1cc(C)nc(N2CCC(C(=O)N3CCN(c4cc(Cl)ccc4C)CC3)CC2)n1	4%	?	?	4	-15	18µM*
CC(C)(C)C(=O)NNc1nc(-c2ccccc2)c2cc(Br)ccc2n1	-5%	16µM*	1%	11	-16	13µM*
O=C(CS(=O)(=O)c1ccccc1)Nc1nnc(-c2cccs2)o1	9%	-15%	26%	-20	6	-17%
[O-][N+](=Cc1ccccc1)c1ccc(Cl)cc1	·	6.5µM*	·	-7	-10	21µM*
SMILES	TDP1 block	DT40 TDP1 CPT	ELG1 repair inh	Giardia kill	IL1B secr inh	DT40 TDP1 no CPT
CCOc1ccc(CNC(=O)CCc2cn(C)c3ccccc23)cc1	·	-22%	-4%	-5	-12	?
O=C(Nc1cc(N2CCCCC2)ncn1)c1ccccc1	5%	-30%	?	-3	17	?
CCOC(=O)c1sc(NC(=S)NC(=O)c2ccco2)nc1C	-1%	-4%	?	-9	12	-27%
O=C(NCc1cccc(Cl)c1)C1CCCN(c2nn3cc(-c4ccc(F)cc4)nc3s2)C1 (stereo unspecified)	5%	?	·	·	·	23µM*
Cc1cc(N2CCOCC2)n2ncc(-c3ccccc3)c2n1	-4%	?	?	?	-7	?
O=[N+]([O-])c1ccc(NC(=S)N/C(=N/CS(=O)(=O)c2ccccc2)c2ccccc2)cc1	3%	?	?	5	-8	23µM*
COc1ccc(-c2ccc3c(N)c(C(=O)NCc4ccc(Cl)cc4)sc3n2)cc1	·	?	·	·	·	15µM*
COc1ccc(-c2ncc(CN3CCC(CO)(Cc4cccc(OC)c4)CC3)cn2)cc1	5%	?	?	4	3	?
Cc1nc(-c2c(-c3ccc(O)cc3O)noc2C(F)(F)F)cs1	5%	18µM*	?	-28	13	16µM*
Cn1c(=O)nc2n(Cc3ccccc3)c3cccc(Cl)c3cc-2c1=O	2%	?	14%	8	11	29µM*
CN(CCc1ccccc1)C(=O)c1ccc(NC(=O)Cc2ccc(NC(=O)C3CCN(S(=O)(=O)c4cccc([N+](=O)[O-])c4)CC3)cc2)cc1	·	?	·	-17	37	9.2µM*
COc1ccc(CN2C(=O)C(CC(=O)NCc3ccco3)CC(C(=O)N3CCOCC3)=C2C)cc1 (stereo unspecified)	·	11%	·	·	-13	?
CCC(=O)N1N=C(c2cccc(NS(C)(=O)=O)c2)CC1c1cccs1 (stereo unspecified)	2%	?	23µM*	-5	-8	?
N/C(Cc1nc(-c2ccc(F)cc2)cs1)=N\O	1%	-15%	?	5	-54*	-11%
COc1ccc(CCNC(=O)CCC(=O)N2CCOc3ccc(Cl)cc32)cc1OC	·	?	5%	3	-29	?
COc1cc(OC)cc(C(=O)N(Cc2ccco2)c2c(N)n(Cc3ccccc3)c(=O)[nH]c2=O)c1	·	-24%	·	8	12	4%
COC(=O)C(Cc1ccc(O)cc1)NC(=O)CCc1nc2ccccc2s1 (stereo unspecified)	·	9%	?	13	14	-9%
N=C1SC(CC(=O)Nc2ccc([N+](=O)[O-])cc2)C(=O)N1c1ccccc1 (stereo unspecified)	8%	0%	?	6	-73*	?
CC(=O)NC(c1ccc(C(C)C)cc1)c1ccc2cccnc2c1O (stereo unspecified)	·	2.6µM*	?	18	168	1.3µM*
